High-throughput results (PubChem)
Tau ThT inhib: tau fibrillization inhibition (ThT binding); P10636; recombinant tau K18 P301L, heparin-induced fibrillization, ThT fluorescence; Potency, µM (top dose mostly 57.4 µM), for the others: at the top dose activity, negative = inhibition, hits mostly inhibitors; 270,000 tested, 2.1% active; AID 1460; also: potency is read from the fitted curve at half-maximal effect; nearly all actives have a fitted effect of over 55% in size
Target sequence (P10636 561-689 P618L limits assumed): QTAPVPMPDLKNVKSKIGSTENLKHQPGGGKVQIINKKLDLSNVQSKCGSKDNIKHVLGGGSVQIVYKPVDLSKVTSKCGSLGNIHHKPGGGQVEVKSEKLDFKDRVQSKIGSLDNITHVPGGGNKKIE
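K18 P301L tau (15 uM + 0.24 uM Alexa 594-tagged), heparin 20 uM, NaOAc pH 7, 6 h 37 C; ThT 30 uM, 1 h RT, ex 450/em 510 nm.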
PNC inhibitor: blocks assembly of the perinucleolar compartment. PC3M PTB-GFP, PNC prevalence imaging, 16 h; hits give low values. activity change (PNC), negative = inhibition, % at 10 µM. 140,000 tested, 3.1% active. AID 2417;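 active = readout at or below -70, meaning at least 70% loss of cells showing the perinucleolar compartment, a nuclear body marking cancer cells; inconclusive = readout between -30 and a set limit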;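 also: plate controls were DMSO wells for no effect and camptothecin positive control wells for full effect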
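PC3M cells stably expressing PTB-GFP, 750–1000 cells/well, treated 16 h at 37 °C with compound (23 nl of library stock), in duplicate. After paraformaldehyde fixation and Hoechst stain, imaged at 20x; PNC prevalence scored by image analysis.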
NPSR antagonist: blocks cAMP signaling of the human neuropeptide S receptor; Q6W5P4; CHO-NPSR cells, cAMP TR-FRET, antagonist mode; Potency, µM (titrated, usually from 38.3 µM), for the others: top-dose activity change, negative = inhibition, actives largely listed as inhibitors; 220,000 tested, 1% active; also: potency is read from the fitted curve at half-maximal effect; nearly all actives have a fitted effect of over 50% in size
Target sequence (Q6W5P4 whole entry, looked up): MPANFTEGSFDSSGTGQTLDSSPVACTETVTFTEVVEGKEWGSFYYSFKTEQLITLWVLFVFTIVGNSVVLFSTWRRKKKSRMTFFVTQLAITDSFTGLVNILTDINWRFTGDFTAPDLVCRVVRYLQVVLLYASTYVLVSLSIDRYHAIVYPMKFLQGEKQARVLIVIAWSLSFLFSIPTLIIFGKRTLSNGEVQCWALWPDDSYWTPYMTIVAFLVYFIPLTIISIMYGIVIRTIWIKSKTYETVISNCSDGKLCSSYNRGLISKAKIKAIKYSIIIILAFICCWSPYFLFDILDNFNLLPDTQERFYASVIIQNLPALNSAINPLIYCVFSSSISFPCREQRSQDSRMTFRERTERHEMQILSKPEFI
Tau fluor cs: counter-screen for tau fibril formation inhibitors; tau K18 P301L Alexa594 fluorescence, heparin fibrillization; Potency, µM (top dose mostly 57.7 µM), for inactives: at the top dose activity change, negative = decrease; 280,000 tested, 0.93% active; also: potency is read from the fitted curve at half-maximal effect; nearly all actives have a fitted effect of over 55% in size
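Human tau K18 P301L (15 uM unlabeled, 0.24 uM Alexa 594-labeled) in 100 mM sodium acetate pH 7 with 20 uM heparin, 6 hr at 37 C. ThT 30 uM added, 1 hr ambient; Alexa 594 FP and total fluorescence read at 555/632 nm.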
JMJD2E inh: blocks human JMJD2E demethylase activity; B2RXH2; JMJD2E catalytic domain, FDH-coupled NADH fluorescence (FDH is formaldehyde dehydrogenase); Potency, µM (series often up to 57.1 µM), inactives show at the top dose activity change, negative = inhibition, most hits filed as inhibitors; 230,000 tested, 1.6% active; active = well fitted inhibition curve with a large enough effect, not every such curve was filed as active; inconclusive = small, poorly fitted or top-dose-only effect, or another doubt; inactive = no such curve, though single readings can be large or run the other way;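 also: potency is read from the fitted curve at half-maximal effect; 0% = wells with enzyme and -100% = buffer wells without enzyme; nearly all actives have a fitted effect of over 50% in size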
Tau fibril FP: inhibitors of human tau fibril formation | P10636 | K18 P301L tau heparin fibrillization, Alexa594 FP, 6 h | Potency, µM (highest dose often 57.7 µM), inactives show top-dose activity, negative = inhibition, most hits filed as inhibitors | 280,000 tested, 0.39% active; also: potency is read from the fitted curve at half-maximal effect; nearly all actives have a fitted effect of over 55% in size
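Read-out: fluorescence polarization of Alexa 594-labeled tau (0.24 uM), 555 nm excitation, 632 nm emission. Mixtures held 15 uM unlabeled K18 P301L, compound and 20 uM heparin, pH 7 acetate buffer, incubated 6 hr at 37 C.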
The depositor's hits bear a star; ? = inconclusive; / = no result shown; ! = not active in a repeat; [ ] = dose if it differs, or a comment. The list is not random: actives were taken first. Their share in the collection is about 5.1%. Unless noted, calls follow the shape of the dose curve; as a rule, active = well fitted curve in the direction sought with a large enough effect; inconclusive = small, poorly fitted or top-dose-only effect, or another doubt; inactive = no such curve, though single readings can be large; an effect the other way counts as inactive or inconclusive. Unless noted, % is scaled to controls: 0 for no effect and ±100 for the full control effect.

SMILES	Tau ThT inhib	PNC inhibitor	NPSR antagonist	Tau fluor cs	JMJD2E inh	Tau fibril FP
N#CC(c1cccc(Cl)c1)c1ccc2c(C(F)(F)F)cc(C(F)(F)F)nc2n1 (stereo not given)	?	47	10µM*	?	-5%	6%
O=C(Nc1nccs1)C12CC3CC(C1)CC(C(=O)Nc1nccs1)(C3)C2	-1%	-88*	-9%[46.1 µM]	-10%	-2%	-1%
COC(=O)CCC(=O)NC(=S)Nc1sc(C)c(C)c1C(N)=O	-12%	-124*	-36%	2%	10%	-4%
COc1ccc(CCn2c(C)ccc2C)cc1OC	-14%	-100*	0%[46.1 µM]	7%	-20%	11%
Cn1c(=O)c2c(nc(N/N=C/c3ccc(OC(=O)c4ccco4)cc3)n2Cc2ccccc2)n(C)c1=O	?	?	7%	11µM*[quencher]	?	10%
CCOc1cc(/C=C2\C(=O)NN(c3ccccc3)C2=O)cc([N+](=O)[O-])c1O	?	/	?	-23%	-5%	-12%
O=C(N/N=C/c1ccccc1O)C1SCCCS1	6%	/	1%	3%	28µM*	-6%
O=C(N/N=C/c1ccc(-c2ccc([N+](=O)[O-])cc2)o1)c1cccnc1	?	/	34%	-14%	-19%	-3%
Cc1cccc(-n2c(C)cc(C=C3C(=O)c4ccccc4C3=O)c2C)c1	?	-85*	?	-29%	-3%	-2%
CCN(CC)c1ccc(/C=N/NC(=O)c2c[nH]c3ccccc23)cc1	5µM*	?	-50%	13µM*[quencher]	3%	7%
Cc1cc(/C=C2/C(=O)N(C)C(=S)N2C)ccc1N1CCCC1	4µM*	/	-52%	?	-18%	-3%
COc1cc(N=c2ssnc2Cl)c(OC)cc1Cl	10µM*	10	-15%[46.1 µM]	-29%	13µM*	?
CCOc1ccc(CCNC(=O)c2nnc(Cc3cc(OC)c(OC)c(OC)c3)o2)cc1OCC	-13%	/	/	-12%	/	-13%
Clc1ccc(/C=N/c2c(-c3ccco3)nc3ccccn23)cc1	25µM*	26	-25%[46.1 µM]	25µM*[quencher]	?	?
CCCCN1C(=O)/C(=C/C=C2\SCCN2C)SC1=S	14µM*	/	-45%	?	-10%	?
CCc1cc2c(cc3c(=O)n(CC(=O)NC4CCCCC4)nc(CC)n32)s1	-9%	/	/	-4%	/	-1%
O=[N+]([O-])c1ccc(O)c(-c2nc(-c3ccccc3)c(-c3cccs3)[nH]2)c1	20µM*	-29	?	11µM*[quencher]	-1%	-20%
O=C(N/C=C/c1ccccc1)Nc1ccc(Cl)cc1	?	17	-10%[46.1 µM]	5µM*[quencher]	?	?
N[C@H](C(=O)N[C@@H]1C(=O)N2C(C(=O)O)=C(Cl)CS[C@@H]12)c1ccccc1	/	/	/	/	14µM*!	/
CC(C)(C)n1nnnc1C(c1cccnc1)N1CCN(c2cccc(C(F)(F)F)c2)CC1 (stereo not given)	-6%	?	-18%	-7%	-2%	7%
Cc1nc2ccccc2c(=O)n1NC(=O)Nc1ccccc1	1%	44	12%[46.1 µM]	-2%	2%	0%
Cc1nn(-c2ccccc2)c2c1C(c1ccc([N+](=O)[O-])cc1)C(C#N)=C(N)O2 (stereo not given)	?	/	15%	?	18µM*	-13%
Cn1nnnc1SCCNCc1cc(Br)ccc1OCc1ccccc1Cl	-21%	/	/	-25%	/	2%
COc1cc(/C=N/NC(=O)c2sc3ccccc3c2Cl)ccc1OC(=O)c1ccc([N+](=O)[O-])cc1	1.3µM*	/	1%	?	4%	3%
N[C@@H](CO)C(=O)O	-10%	/	/	-12%	?	-6%
SMILES	Tau ThT inhib	PNC inhibitor	NPSR antagonist	Tau fluor cs	JMJD2E inh	Tau fibril FP
COC(=O)CSCc1nc2ccccc2[nH]c1=O	32µM*	-12	13%	-15%	?	?
COc1ccc(C(=O)C(C)Oc2cccc(NC(=O)c3cccc([N+](=O)[O-])c3)c2)cc1 (stereo not given)	-11%	-1	-15%	3.5µM*[quencher]	7%	-3%
CC(=O)Nc1cccc(O)c1	6%	/	/	-2%	0%	4%
CC(C)C[C@H](N)CSSC[C@@H](N)CC(C)C	5µM*	/	-15%[46.1 µM]	-15%	-2%	?
O=C(CNC(=O)c1cccs1)NCC(=O)OCc1c(Cl)cccc1Cl	-5%	81	2%[46.1 µM]	1%	-1%	3%
CCCCCSc1nnc2c(n1)OC(CC)Nc1ccc(Br)cc1-2 (stereo not given)	?	/	/	-20%	/	0%
CN(C)c1ccc(-c2noc(C3CCN(S(=O)(=O)c4cccc(Cl)c4)CC3)n2)cc1	?	32	-17%[46.1 µM]	?	?	8%
CCCCOc1ccc(C2c3c(oc4ccccc4c3=O)C(=O)N2c2nc(C)c(C(=O)OCC)s2)cc1OC (stereo not given)	-11%	/	/	-10%	/	4%
Cc1ccccc1Nc1nc(N)nc(CN2CCN(Cc3ccc4c(c3)OCO4)CC2)n1	-8%	/	9%	-7%	2%	-5%
C=CCN1C=CC(=C/C=C(/C#N)C(=O)OCC)C=C1	?	-8	10µM*	-10%	?	7%
O=C(Nc1cccc([N+](=O)[O-])c1)Nc1cccc([N+](=O)[O-])c1	?	/	-6%	?	-13%	-14%
CCOC(=O)c1ccccc1NC(=O)CSc1ncc(CO)n1Cc1ccc(C)cc1	1%	/	/	-1%	/	5%
Cc1ccc(S(=O)(=O)N2CCN(Cc3cc(Br)ccc3O)CC2)cc1	-4%	/	/	-28%	/	-10%
CN1CCN(C(=O)c2sc(=S)n(-c3ccccc3)c2N)CC1	?	-97*	-2%[46.1 µM]	-15%	1%	?
O=C(O)c1cc(Nc2nc(N3CCOCC3)nc(N3CCOCC3)n2)ccc1Cl	-8%	-15	2%[46.1 µM]	4%	0%	5%
CCOC(=O)CSC1=C(C#N)C(c2ccc(C)s2)CC(=O)N1 (stereo not given)	-8%	-88*	-8%[46.1 µM]	-12%	0%	-8%
O=C(O)/C(=C\c1ccc(-c2ccc(F)cc2)o1)c1ccccc1	?	/	-23%	-8%	?	-3%
